# D1 agonist = Allosteric Agonists of the Human D1 Dopamine Receptor: qHTS | D(1A) dopamine receptor (Homo sapiens), P21728 | HEK293 T-REx D1 cells, calcium flux, agonist mode | activation, % at 2 µM | 360,000 compounds, 1% hits | AID 504660, 2011; further: 0% is about no effect
#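 Agonism was scored from calcium flux recorded over 180 s (1 read/s) after pintool compound addition, following a 10-cycle baseline. Cells were inducible force-coupled HEK293 TREx D1, plated overnight at 30 C and loaded with no-wash calcium dye.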
# TRHR agonist-1 = qHTS for Small Molecule Agonists and Allosteric Enhancers of Human TRH Receptor: Primary Screen for Agonists; TRHR cells, calcium flux fluo-8, FDSS agonist mode; 360,000 compounds, 0.18% hits; AID 493084, 2011; Thyrotropin-releasing hormone receptor (Homo sapiens), P34981; activation, % at 2 µM; further: 0% is about no effect
# Target sequence (P34981 whole entry, looked up): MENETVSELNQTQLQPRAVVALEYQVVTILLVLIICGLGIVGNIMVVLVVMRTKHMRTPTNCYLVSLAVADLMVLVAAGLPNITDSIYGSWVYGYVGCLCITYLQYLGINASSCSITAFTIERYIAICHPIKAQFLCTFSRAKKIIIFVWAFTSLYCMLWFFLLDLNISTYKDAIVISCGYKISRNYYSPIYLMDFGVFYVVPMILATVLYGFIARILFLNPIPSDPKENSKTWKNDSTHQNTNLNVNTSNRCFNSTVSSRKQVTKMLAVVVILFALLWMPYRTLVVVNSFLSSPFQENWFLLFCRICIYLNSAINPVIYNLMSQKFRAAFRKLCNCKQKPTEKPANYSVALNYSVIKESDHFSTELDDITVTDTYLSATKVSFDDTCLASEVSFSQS
#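 TRHR-expressing cells loaded with fluo-8 calcium dye; 23 nL library compound pin-transferred, kinetic FDSS fluorescence (Ex 480/Em 530) recorded about 180 s for agonist-induced calcium release, before a 10 nM TRH EC20 addition for potentiator mode.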
# TRHR enhancer-1 = qHTS for Small Molecule Agonists and Allosteric Enhancers of Human TRH Receptor: Primary Screen for Enhancers; TRHR cells, fluo-8 calcium fluorescence, EC20 TRH enhancement; Thyrotropin-releasing hormone receptor (Homo sapiens), P34981; AID 493056, 2011; enhancement, % at 2 µM; 360,000 compounds, 0.66% hits; in the data active means enhancement above about 30%; further: 0% is about no effect
#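 TRHR-expressing cells loaded with fluo-8 calcium dye were read kinetically (ex 480/em 530) during compound addition, then stimulated with an EC20 of TRH (10 nM final). Enhancement of the Gq-mediated intracellular calcium response was scored.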
# D1 antag = Antagonist of Human D 1 Dopamine Receptor: qHTS; D(1A) dopamine receptor (Homo sapiens), P21728; HEK293 TREx D1 cells, calcium flux, dopamine EC80; active compounds read low; activity change, negative = inhibition, % at 10 µM; 360,000 compounds, 3.2% hits; AID 504652, 2011; in the data active means activity change below about -30%; further: on the % scale 0 is the no-effect control and ±100 the full control effect
#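 Tetracycline-induced HEK293 T-REx cells with force-coupled D1 receptor were loaded with a no-wash calcium dye. Compound was added after a 10 s baseline and read kinetically for 180 s; EC80 dopamine was then added and calcium flux followed another 180 s.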
# D1 PAM = Potentiators of Human D1 Dopamine Receptor: qHTS; D(1A) dopamine receptor (Homo sapiens), P21728; HEK293 TREx D1 cells, calcium flux, dopamine EC20 potentiation; potentiation, % at 10 µM; 360,000 compounds, 0.036% hits; in the data active means potentiation above about 30%; further: 0% is about no effect
# TRHR enhancer-2 = qHTS for Small Molecule Agonists and Allosteric Enhancers of Human TRH Receptor: Confirmation Screen for Enhancers. shares compounds with TRHR enhancer-1. TRH receptor cell assay, enhancer confirmation qHTS. activity change, negative = inhibition, % at 46.1 µM. 970 tested, under 10 active; active means well fitted curve in the direction sought with a large enough effect; inconclusive means small, poorly fitted or top-dose-only effect, or another doubt; inactive means no such curve, though single readings can be large; an effect the other way counts as inactive or inconclusive;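 further: compound effect scored on response to added TRH at EC20 of 10 nM; 0% is about no effect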
# TRHR agonist-2 = qHTS for Small Molecule Agonists and Allosteric Enhancers of Human TRH Receptor: Confirmation Screen for Agonists; Potency, µM (doses to about 46.1 µM), for inactives: top-dose activation, hits mostly activators; AID 493078, 2011; shares compounds with TRHR enhancer-1; 970 compounds, 8% hits; TRHR-expressing cells, agonist activation read-out; active means well fitted curve in the direction sought with a large enough effect; inconclusive means small, poorly fitted or top-dose-only effect, or another doubt; inactive means no such curve, though single readings can be large; an effect the other way counts as inactive or inconclusive; further: potency means the concentration at half of the fitted maximal effect; 0% is about no effect; nearly all actives have a fitted effect of over 75% in size
# Starred values were filed as active, the others as inactive; ? = inconclusive; . = not tested or not shown. A selection: hits, their analogues and other compounds. The true share with any hit is near 4.7%. Unless noted, no stated cut-off is given here; in the data, active means activation above about 30%; inactive means the rest.
SMILES,D1 agonist,TRHR agonist-1,TRHR enhancer-1,D1 antag,D1 PAM,TRHR enhancer-2,TRHR agonist-2
CCOc1ccc(CNC(=O)c2cc3c(=O)n(C)c4ccccc4c3s2)cc1,0,0,-3,1,5,.,.
CCn1c(CNC(=O)c2ccc(OC)cc2)nnc1SCC(=O)Nc1ccc(F)cc1,2,0,2,-10,-1,.,.
CC1CCC(NC(=O)CCS(=O)(=O)c2ccc3c(c2)CCN3C(=O)C2CC2)CC1 (configuration not stated),2,0,3,-1,6,.,.
O=C(CNC(=O)c1ccccc1)NC1(C(=O)NC2CCCCC2)CCCCC1,3,1,53*,8,5,-16,-1%
COc1ccc(CNC(=O)CN(C(=O)CCC(=O)Nc2ccccn2)c2cccc(C)c2)cc1,0,0,44*,25,6,7,6%
Cc1c(Cl)cccc1NC(=O)CSc1ncc2c(n1)-c1ccccc1N(C)S2(=O)=O,1,0,-5,15,2,.,.
CS(=O)(=O)/C=C/c1nc(Nc2cc(F)cc(F)c2)c2ncn(CC(F)F)c2n1,2,-1,1,26,-2,.,.
O=C(c1ccccc1)c1ccc(Oc2ccc(C(=O)O)c(C(=O)O)c2)cc1,1,0,-4,0,12,.,.
CCc1ccc(-n2c(=O)c3c4c(sc3n(Cc3ccc(F)cc3)c2=O)CCCC4)cc1,1,3,4,0,1,.,.
CC(=O)Nc1ccc(S(=O)(=O)NC2CC(=O)N(c3ccc(C)c(C)c3)C2)cc1 (configuration not stated),0,0,2,-20,-9,.,.
CCCCNC(=O)c1ccc2c(c1)NC(=O)C(CS(=O)(=O)Cc1ccc(F)cc1Cl)N2 (configuration not stated),5,-1,-14,3,-2,.,.
Cc1c(Cc2ccccc2)c(=O)oc2c(O)c(O)ccc12,0,0,41*,3,4,-8,2%
O=C(c1cn(CC(=O)N2CCCCC2)c2ccccc12)C1CC1,0,0,51*,5,0,-2,-1%
COc1ccc(NC(=O)c2nnn(CC(=O)Nc3ccccc3OC)c2N)c(OC)c1,1,0,2,0,-4,.,.
COc1ccc(NC(=O)c2c(NC(=O)COc3ccccc3)sc3c2CCCCC3)cc1,-1,0,-6,-37*,3,.,.
CC(C)(C)C(=O)CN1C(=O)NC(c2ccccc2)(c2ccccc2)C1=O,1,3,42*,2,8,-1,0%
CCN(C(=O)Cn1c(=O)oc2cc(Cl)ccc21)c1cccc(C(F)(F)F)c1,3,0,-6,11,3,.,.
O=C(Nc1cccc(-c2nc3ccccc3o2)c1)c1cccc2c(Cl)cccc12,-1,1,-2,-11,-5,.,.
Nc1nonc1/C(=N/O)N1CCN(CCO)CC1,2,1,88*,6,0,-1,0%
CCOc1ccc(CNC(=O)C2CCN(S(=O)(=O)N3CCCCC3)CC2)cc1,-4,-1,-1,-7,0,.,.
COc1ccc(C2/C(=C(\O)c3ccc4c(c3)OCCO4)C(=O)C(=O)N2c2nc(C)c(C(C)=O)s2)cc1 (configuration not stated),2,0,41*,-14,-7,2,2%
COC(=O)c1ccc(OCC(O)CN2CCN(CC(O)COc3ccc(C(=O)OC)cc3)CC2)cc1 (configuration not stated),13,1,4,-22,-1,.,.
CC1Cc2cc(S(=O)(=O)N(Cc3ccccc3)C(C)C)ccc2N1C(=O)C1CCC1 (configuration not stated),4,2,-3,6,-2,.,.
CCN(CCCNC(=O)CN1N=C(c2ccccc2)CCC1=O)c1ccccc1,-2,0,3,-5,0,.,.
COc1ccc(/C(C)=N/NC(=O)CNC(=O)c2ccco2)cc1,-1,0,46*,15,3,-2,1%
SMILES,D1 agonist,TRHR agonist-1,TRHR enhancer-1,D1 antag,D1 PAM,TRHR enhancer-2,TRHR agonist-2
O=C(Nc1cccc(F)c1)c1ccc2c(c1)N(Cc1ccccc1)C(=O)c1ccccc1S2(=O)=O,9,1,-2,21,-1,.,.
O=C(NCC1CCCO1)c1ccc2c(=O)n(CCc3ccccc3)c(=O)[nH]c2c1 (configuration not stated),6,2,46*,-3,-6,0,2%
Cc1nn(CC(=O)O)c(C)c1[N+](=O)[O-],3,1,6,7,-4,.,.
CC(=O)c1ccc(S(=O)(=O)N2Cc3ccccc3CC2C(=O)O)cc1 (configuration not stated),2,-1,0,27,6,.,.
O=c1oc2c(CN3CCOCC3)c(O)ccc2c2c1CCC2,1,0,8,8,0,.,.
O=C(Nc1ccccc1)C(=O)c1c[nH]c2ccccc12,5,1,50*,-20,-5,-5,-1%
COc1ccc(C2C(C(C)=O)=C(C)N=c3s/c(=C/c4ccc5c(c4)OCO5)c(=O)n32)cc1 (configuration not stated),3,38*,-8,6,0,8,?
Cc1ccc(CNC(=O)c2cccc3c2C(=O)c2ccc(N4CCCCC4)cc2S3(=O)=O)cc1,97*,36*,12,17,5,-6,21µM*
c1ccc(Oc2ccc(-c3ccnc4ncnn34)cc2)cc1,3,-2,48*,1,1,-7,0%
Cc1ccc2c(=O)cc(C(=O)Nc3sc4c(c3C(=O)NCc3ccco3)CCC4)oc2c1,0,-1,0,-12,2,.,.
Cc1cccc(C)c1Nc1c(-c2ccc(Cl)s2)nc2ncccn12,9,3,8,6,0,.,.
Cc1cc(C(=O)COC(=O)c2cc(O)c3ccccc3c2O)c(C)n1CC1CCCO1 (configuration not stated),4,1,47*,-12,-7,-3,0%
c1ccc(-n2cccc2CNC2CCCCC2)cc1,6,0,48*,0,0,-5,9%
CC(C)(C)c1ccc(C(=O)Nc2sc3c(c2C#N)CCC(C(C)(C)C)C3)cc1 (configuration not stated),0,-2,26,2,-1,.,.
Cc1ccc(NCc2ccc(O)c3ncccc23)cc1,2,0,46*,10,7,4,1%
Cc1cc(C)nc(NN2C(=O)/C(=C/c3ccccc3)SC2=S)n1,4,0,0,2,-1,.,.
